Several values for one entry are separate records, joined by “and”; a condition that tells them apart may be missing. Equal values may be shown once. Activity calls are given as the source filed them. Rule for the calls: active = hit-call score of the fitted dose curve at least 0.9, where 1 is the maximum; inactive = score below 0.9.
Experiments:
[1] = target: CCAAT/enhancer-binding protein beta (Homo sapiens) (UniProt P17676); assay: ATG_C_EBP_CIS: Attagene CIS-FACTORIAL HepG2 Assay for human CCAAT/Enhancer Binding Protein (C/EBP) beta (AID 2282927); settings: HepG2 Attagene cis-factorial transcription factor reporter; actives raise or lower the signal
Outline: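 HepG2, transient MRTU transfection, 24 h treatment. RT-PCR plus CE fluorescence; DMSO negative control, bidirectional fit.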

[2] = ATG_CMV_CIS: Attagene CIS-FACTORIAL HepG2 Assay for human CMV (Internal Marker) (AID 2282928); settings: HepG2 CMV promoter reporter, transcription factor profiling; actives raise or lower the signal;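 note: endpoint acts as a background internal control marker rather than a target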
Outline: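 HepG2 cells transiently transfected with multiple cis-regulated reporter units; 24 h compound exposure. Reporter mRNA quantified by RT-PCR, 6-FAM primer-extension labeling, HpaI digestion and capillary electrophoresis; bidirectional fitting against DMSO baseline.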

[3] = ATG_DR4_LXR_CIS: Attagene CIS-FACTORIAL HepG2 Assay for human Liver X Receptor (LXR), DR4 submotif (AID 2282929); settings: HepG2 Attagene DR4 cis-reporter, mRNA transcription; AC50: actives raise or lower the signal unless noted; outcome: actives raise or lower the signal unless noted
Outline: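 Endogenous factor activity at a DR4 cis-element is read as reporter mRNA in transiently transfected HepG2 cells. Exposure lasts 24 h; transcripts are amplified, fluorescently labelled and sized by capillary electrophoresis, with DMSO as baseline.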

[4] = target: Aryl hydrocarbon receptor (Homo sapiens) (UniProt P35869); assay: ATG_Ahr_CIS: Attagene CIS-FACTORIAL HepG2 Assay for human Aryl Hydrocarbon Receptor (Ahr) (AID 2282930); settings: HepG2 AhR cis-factorial reporter transcription; actives raise or lower the signal
Outline: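 Endogenous factor activity is tracked through cis-promoter reporter units transfected into HepG2 cells. Transcript levels at 24 h are read by fluorescent RT-PCR and capillary electrophoresis, with activity in either direction scored relative to DMSO.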

[5] = ATG_AP_1_CIS: Attagene CIS-FACTORIAL HepG2 Assay for human Activator Protein 1 (AP-1) (AID 2282931); settings: HepG2 Attagene cis-factorial AP-1 reporter mRNA; actives raise or lower the signal
Outline: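 Fluorescence of labelled PCR fragments separated by capillary electrophoresis gives reporter mRNA levels. HepG2 with transfected cis-regulated reporter units, 24 h exposure; DMSO serves as baseline for bidirectional curve fits.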

[6] = ATG_AP_2_CIS: Attagene CIS-FACTORIAL HepG2 Assay for human Activator Protein 2 (AP-2) (AID 2282932); settings: HepG2 AP-2 cis-reporter, Attagene transcription factor profiling; AC50: actives raise or lower the signal unless noted; outcome: actives raise or lower the signal unless noted
Outline: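 Multiplexed mRNA reporter assay in HepG2: cis-regulated units report endogenous factor activity after 24 h treatment. Fluorescence from capillary electrophoresis of RT-PCR products gives the signal, with DMSO as baseline.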

[7] = ATG_BRE_CIS: Attagene CIS-FACTORIAL HepG2 Assay for human Bone Morphogenetic Protein (BMP) Response Element (BRE) (AID 2282933); settings: HepG2 BMP response element reporter, Attagene transcription factor profiling; actives raise or lower the signal
Outline: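 After a 24 h chemical treatment, transiently transfected HepG2 cells were lysed for RNA; reporter transcripts were quantified by fluorescent RT-PCR and capillary electrophoresis, normalised to DMSO.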

[8] = target: Retinoic acid receptor alpha (Homo sapiens) (UniProt P10276); assay: ATG_DR5_RAR_CIS: Attagene CIS-FACTORIAL HepG2 Assay for human Retinoic Acid Receptor Alpha (RARE), DR5 submotif (AID 2282934); settings: HepG2 Attagene cis-factorial RARE DR5 reporter, mRNA; actives raise or lower the signal
Outline: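 After 24 h of chemical exposure, transiently transfected HepG2 cells were lysed for total RNA; the DR5-regulated reporter transcript was quantified via RT-PCR and capillary electrophoresis, with activity fitted bidirectionally against DMSO.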

[9] = target: Transcription factor E2F1 (Homo sapiens) (UniProt Q01094); assay: ATG_E2F_CIS: Attagene CIS-FACTORIAL HepG2 Assay for human E2F Transcription Factor 1 (AID 2282935); settings: HepG2 Attagene cis-reporter, E2F reporter RNA transcripts; actives raise or lower the signal
Outline: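 Measures reporter transcript levels via RT-PCR with capillary electrophoresis detection in HepG2 cells harboring cis-regulated reporter units; 24 h post-dose; bidirectional curve fitting with DMSO as baseline.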

[10] = ATG_E_Box_CIS: Attagene CIS-FACTORIAL HepG2 Assay for human Enhancer Box (E-box) (AID 2282936); settings: HepG2 E-box cis-reporter transcription, actives raise or lower the signal
Outline: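 First, HepG2 cells receive multiple cis-regulated reporter constructs by transient transfection. Next, chemicals are applied for 24 h. Finally, reporter mRNA is quantified via RT-PCR and capillary electrophoresis, with DMSO as baseline.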

[11] = ATG_M_61_CIS: Attagene CIS-FACTORIAL HepG2 Assay for M61 Transcription Factor (Internal Marker) (AID 2282937); settings: HepG2 Attagene CIS-FACTORIAL M61 internal marker reporter; actives raise or lower the signal
Outline: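 This endpoint serves as an internal background control within a multiplexed HepG2 cis-reporter panel. Cells are exposed for 24 h; reporter mRNA is amplified, fluorescently labelled and sized by capillary electrophoresis, with DMSO as negative control.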

[12] = ATG_EGR_CIS: Attagene CIS-FACTORIAL HepG2 Assay for human Early Growth Response 1 (EGR1) (AID 2282938); settings: HepG2 Attagene CIS-FACTORIAL EGR reporter mRNA; actives raise or lower the signal
Outline: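 HepG2, transient MRTU transfection (cis promoters), 24 h compound. RNA → RT (oligo-dT) → PCR → 6-FAM labelling → HpaI cut → CE fluorescence. Bidirectional fit, DMSO baseline.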

[13] = ATG_Ets_CIS: Attagene CIS-FACTORIAL HepG2 Assay for human Erythroblast Transformation Specific (ETS) (AID 2282941); settings: HepG2 ETS cis-reporter transcription; AC50: actives raise or lower the signal unless noted; outcome: actives raise or lower the signal unless noted
Outline: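 HepG2 cells transiently transfected with cis-promoter reporter transcription units were dosed for 24 h; reporter mRNA was measured by RT-PCR, 6-FAM primer extension, HpaI digestion and capillary electrophoresis, with bidirectional fitting against DMSO baseline.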

[14] = target: Hepatocyte nuclear factor 3-beta (Homo sapiens) (UniProt Q9Y261); assay: ATG_FoxA2_CIS: Attagene CIS-FACTORIAL HepG2 Assay for human Forkhead box A2 (FOXA2) (AID 2282942); settings: HepG2 cis-reporter transcription factor activity, 24 h; actives raise or lower the signal
Outline: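 Cells: HepG2, transient multiplex reporter transfection. Exposure 24 h. Detection: reporter-specific RT-PCR, fluorescent labelling, restriction digest, capillary electrophoresis. Analysis: bidirectional curve fit, DMSO as negative control.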

[15] = ATG_FoxO_CIS: Attagene CIS-FACTORIAL HepG2 Assay for human Forkhead box O (FoxO) (AID 2282943); settings: HepG2 Attagene cis-reporter, FoxO element, mRNA; actives raise or lower the signal
Outline: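 Transfected HepG2 reporter cells exposed to test chemical for 24 h; reporter RNA measured by reverse transcription, PCR and fluorescent capillary electrophoresis; curves fitted for increases and decreases against DMSO.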

[16] = ATG_GLI_CIS: Attagene CIS-FACTORIAL HepG2 Assay for human Zinc Finger Protein GLI1 (AID 2282945); settings: HepG2, Attagene cis-factorial reporter mRNA, GLI element; actives raise or lower the signal
Outline: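 Transiently transfected HepG2 cells report endogenous transcription factor activity via cis-element-driven reporter units. After 24 h compound exposure, reporter mRNA was measured by RT-PCR with capillary electrophoresis; bidirectional fitting against DMSO baseline.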

[17] = target: Bile acid receptor (Homo sapiens) (UniProt Q96RI1); assay: ATG_IR1_CIS: Attagene CIS-FACTORIAL HepG2 Assay for human Nuclear Receptor Subfamily 1 Group H Member 4 (NR1H4), IR1 submotif (AID 2282946); settings: IR1 reporter transcription, actives raise or lower the signal
Outline: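 HepG2 cells transiently transfected with multiple cis-promoter-driven reporter units to measure endogenous transcription factor activity; 24 h exposure. Reporter mRNA read by RT-PCR, FAM labelling, HpaI digestion and capillary electrophoresis. Bidirectional fit versus DMSO.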

[18] = ATG_M_19_CIS: Attagene CIS-FACTORIAL HepG2 Assay for M19 Transcription Factor (Internal Marker) (AID 2282939); settings: HepG2 Attagene CIS-FACTORIAL M19 internal marker reporter; actives raise or lower the signal
Outline: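 In this multiplexed cell assay, transiently transfected HepG2 reporter units report endogenous transcription-factor activity; after 24 hours of treatment, labelled reporter cDNA fragments are quantified by capillary electrophoresis and fitted bidirectionally against DMSO.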

[19] = ATG_ERE_CIS: Attagene CIS-FACTORIAL HepG2 Assay for Estrogen Response Element (ERE) (AID 2282940); settings: HepG2 ERE cis-reporter, Attagene RNA transcript; actives raise or lower the signal
Outline: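 Measuring endogenous transcription factor output, the assay doses transfected HepG2 cells for 24 hours and quantifies reporter transcripts by fluorescent RT-PCR and capillary electrophoresis, with DMSO as baseline.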

[20] = ATG_GATA_CIS: Attagene CIS-FACTORIAL HepG2 Assay for human GATA Binding Protein (AID 2282944); settings: HepG2 GATA cis-element reporter, Attagene multiplex mRNA; actives raise or lower the signal
Outline: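 Measures endogenous transcription factor-driven reporter mRNA in HepG2 cells transiently carrying cis-regulated constructs. 24 h dosing; RNA via oligo(dT) reverse transcription, PCR, HpaI digestion, capillary electrophoresis; fitted relative to DMSO.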

Measured: AC50

Sequence of Bile acid receptor (Homo sapiens) (Q96RI1 whole entry, looked up): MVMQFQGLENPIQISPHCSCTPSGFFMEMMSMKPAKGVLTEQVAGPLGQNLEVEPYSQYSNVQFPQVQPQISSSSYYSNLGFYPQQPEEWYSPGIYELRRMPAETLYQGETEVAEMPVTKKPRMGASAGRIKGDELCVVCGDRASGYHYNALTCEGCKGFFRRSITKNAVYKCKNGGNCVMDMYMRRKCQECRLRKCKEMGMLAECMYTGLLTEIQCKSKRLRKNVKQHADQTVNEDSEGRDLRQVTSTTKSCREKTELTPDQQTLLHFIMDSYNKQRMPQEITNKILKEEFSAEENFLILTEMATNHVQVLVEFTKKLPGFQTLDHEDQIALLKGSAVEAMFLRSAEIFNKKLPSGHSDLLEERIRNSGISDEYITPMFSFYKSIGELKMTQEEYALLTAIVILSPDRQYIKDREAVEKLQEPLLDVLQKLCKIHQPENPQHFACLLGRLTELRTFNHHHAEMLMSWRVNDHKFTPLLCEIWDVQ
Sequence of CCAAT/enhancer-binding protein beta (Homo sapiens) (P17676 whole entry, looked up): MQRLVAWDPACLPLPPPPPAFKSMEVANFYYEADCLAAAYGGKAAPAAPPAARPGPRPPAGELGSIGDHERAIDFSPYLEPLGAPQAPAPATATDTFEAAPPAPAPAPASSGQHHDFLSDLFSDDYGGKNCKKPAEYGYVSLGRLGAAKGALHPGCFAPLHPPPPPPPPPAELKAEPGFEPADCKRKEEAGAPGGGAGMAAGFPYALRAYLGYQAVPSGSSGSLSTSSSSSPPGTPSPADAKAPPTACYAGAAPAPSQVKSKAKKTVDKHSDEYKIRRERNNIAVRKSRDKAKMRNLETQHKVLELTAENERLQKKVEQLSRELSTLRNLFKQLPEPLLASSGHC
Sequence of Hepatocyte nuclear factor 3-beta (Homo sapiens) (Q9Y261 whole entry, looked up): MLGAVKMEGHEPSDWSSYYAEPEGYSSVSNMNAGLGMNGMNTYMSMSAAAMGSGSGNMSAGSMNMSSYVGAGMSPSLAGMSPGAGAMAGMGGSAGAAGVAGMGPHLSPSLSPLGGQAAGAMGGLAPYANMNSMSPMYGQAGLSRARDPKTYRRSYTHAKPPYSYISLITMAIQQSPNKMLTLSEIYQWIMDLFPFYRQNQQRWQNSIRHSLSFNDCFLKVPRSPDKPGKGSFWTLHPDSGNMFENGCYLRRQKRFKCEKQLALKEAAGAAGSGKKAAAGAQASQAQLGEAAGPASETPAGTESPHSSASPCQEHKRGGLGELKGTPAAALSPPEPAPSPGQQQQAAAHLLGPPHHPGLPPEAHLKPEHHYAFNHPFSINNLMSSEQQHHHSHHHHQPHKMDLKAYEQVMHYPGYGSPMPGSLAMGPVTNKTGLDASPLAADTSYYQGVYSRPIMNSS
Sequence of Retinoic acid receptor alpha (Homo sapiens) (P10276 whole entry, looked up): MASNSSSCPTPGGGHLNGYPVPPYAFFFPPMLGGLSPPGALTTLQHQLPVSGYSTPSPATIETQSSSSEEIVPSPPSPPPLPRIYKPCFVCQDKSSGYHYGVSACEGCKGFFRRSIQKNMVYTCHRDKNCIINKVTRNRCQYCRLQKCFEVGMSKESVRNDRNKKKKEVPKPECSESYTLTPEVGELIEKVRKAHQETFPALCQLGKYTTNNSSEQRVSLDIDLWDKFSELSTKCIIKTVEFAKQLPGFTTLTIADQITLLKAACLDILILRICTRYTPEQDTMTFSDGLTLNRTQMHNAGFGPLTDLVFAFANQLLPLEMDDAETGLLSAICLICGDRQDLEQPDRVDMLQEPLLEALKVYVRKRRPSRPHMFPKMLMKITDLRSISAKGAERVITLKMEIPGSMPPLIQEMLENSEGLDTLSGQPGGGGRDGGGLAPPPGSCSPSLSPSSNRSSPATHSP
Sequence of Transcription factor E2F1 (Homo sapiens) (Q01094 whole entry, looked up): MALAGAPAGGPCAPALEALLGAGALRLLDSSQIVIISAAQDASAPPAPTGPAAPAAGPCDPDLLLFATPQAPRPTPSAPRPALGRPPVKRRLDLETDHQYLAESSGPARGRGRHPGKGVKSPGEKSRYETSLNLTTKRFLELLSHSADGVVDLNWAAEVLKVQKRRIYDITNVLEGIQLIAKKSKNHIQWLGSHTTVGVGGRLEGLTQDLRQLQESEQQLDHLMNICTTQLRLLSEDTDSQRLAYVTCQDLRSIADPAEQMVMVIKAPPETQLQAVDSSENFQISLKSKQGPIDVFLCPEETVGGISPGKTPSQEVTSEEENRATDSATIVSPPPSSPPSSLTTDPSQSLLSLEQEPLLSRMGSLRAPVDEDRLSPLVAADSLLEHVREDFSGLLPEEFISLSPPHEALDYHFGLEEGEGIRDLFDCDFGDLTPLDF
Sequence of Aryl hydrocarbon receptor (Homo sapiens) (P35869 whole entry, looked up): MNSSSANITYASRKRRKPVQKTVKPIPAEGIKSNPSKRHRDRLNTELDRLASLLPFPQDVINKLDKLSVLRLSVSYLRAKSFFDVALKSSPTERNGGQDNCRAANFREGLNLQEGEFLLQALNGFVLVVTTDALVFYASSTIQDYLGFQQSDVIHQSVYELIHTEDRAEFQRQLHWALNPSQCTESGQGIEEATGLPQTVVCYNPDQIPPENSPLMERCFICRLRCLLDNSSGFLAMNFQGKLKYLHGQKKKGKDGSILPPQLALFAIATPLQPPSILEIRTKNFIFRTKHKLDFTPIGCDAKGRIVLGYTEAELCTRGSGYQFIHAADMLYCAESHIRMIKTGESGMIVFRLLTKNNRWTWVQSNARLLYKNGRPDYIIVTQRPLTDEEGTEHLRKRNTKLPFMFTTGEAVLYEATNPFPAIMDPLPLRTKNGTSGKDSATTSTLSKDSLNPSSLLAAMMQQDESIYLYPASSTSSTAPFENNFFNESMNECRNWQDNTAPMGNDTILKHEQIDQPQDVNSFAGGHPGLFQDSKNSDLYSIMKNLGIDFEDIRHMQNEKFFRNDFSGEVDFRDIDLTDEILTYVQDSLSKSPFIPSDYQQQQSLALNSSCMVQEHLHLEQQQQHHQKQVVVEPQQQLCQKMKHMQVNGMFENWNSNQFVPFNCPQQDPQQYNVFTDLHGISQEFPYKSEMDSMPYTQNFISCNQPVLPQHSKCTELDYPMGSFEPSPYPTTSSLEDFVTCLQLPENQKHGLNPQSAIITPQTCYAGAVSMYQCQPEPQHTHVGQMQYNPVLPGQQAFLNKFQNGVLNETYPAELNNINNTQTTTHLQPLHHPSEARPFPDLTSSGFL

OCC(CO)(CBr)CBr
not listed: [18] | [19] | [20]
inactive: all other assays above

CCCCN(C)C
not listed: [9] | [11] | [16]
inactive: all other assays above

CCc1cccc(CC)c1NC(=O)C(=O)O
not listed: [8] | [13] | [16] | [18]
inactive: all other assays above

O=C(OC(=O)C(F)(F)C(F)(F)F)C(F)(F)C(F)(F)F
not listed: [9] | [20]
inactive: all other assays above

O=CC(F)(F)C(F)(F)C(F)(F)F
not listed: [16] | [18] | [20]
inactive: all other assays above

O=C(O)CCC(F)(F)C(F)(F)C(F)(F)C(F)(F)C(F)(F)F
not listed: [11] | [13]
inactive: all other assays above

FC(F)(F)C1(F)C(F)(F)C(F)(F)C(F)(F)C(F)(C(F)(F)F)C1(F)F (stereo not drawn)
not listed: [11]
inactive: all other assays above

Cc1ccccc1OCC(=O)O
active: [14] 26 µM
not listed: [8] | [11]
inactive: all other assays above

Cc1cc(=O)oc2cc(O)ccc12
active: [19] 41.8 µM and 58.5 µM
not listed: [8] | [17]
inactive: all other assays above

FC(F)=C(F)C(F)(F)C(F)(F)C(F)(F)C(F)F
not listed: [18] | [20]
inactive: all other assays above

C[C@]12CC[C@@H]3c4ccc(O)cc4CC[C@H]3[C@@H]1CC[C@@H]2OC(=O)CCC1CCCC1
active: [1] 137 µM | [2] 25.3 µM | [3] 14.8 µM | [4] 126 µM | [7] 58.2 µM | [10] 73.3 µM | [19] 0.0823 µM | [15] 177 µM | [16] 100 µM
not listed: [8] | [20]
inactive: all other assays above

O=C1OC(=O)C(F)(F)C1(F)F
not listed: [8] | [13] | [15] | [18]
inactive: all other assays above

O=C1c2ccccc2C(=O)c2c(O)c(O)cc(O)c21
active: [2] 27.3 µM | [4] 0.303 µM | [5] 19.8 µM | [10] 8.54 µM | [19] 2.42 µM
not listed: [9] | [15] | [18]
inactive: all other assays above

Cc1ccc(N=Nc2c(O)ccc3ccccc23)c(C)c1
active: [4] 0.36 µM | [5] 5.87 µM | [19] 5.07 µM
not listed: [9]
inactive: all other assays above

O=C(O)C(=O)O
not listed: [8] | [17] | [19]
inactive: all other assays above

— PubChem BioAssay (EPA / NIEHS)
